About 8,800 targets were measured; listed, in parts, are those with a hit and a random draw of the rest. About 0.5% of all pairs of compound and target were hits. Values without a mark were called inactive.
Experiments:
Test in all cases: log2 fold change, soluble protein after heating vs DMSO (PISA); higher = thermal stabilisation; K562 lysate, 10 uM; active = over 0.2 and 3.5 SD of the protein, either way, in both replicates (recomputed)
[1] = compound: CCCS(=O)(=O)Nc1ccc(F)c(C(=O)c2c[nH]c3ncc(-c4ccc(Cl)cc4)cc23)c1F [vemurafenib]
Outline: (§1)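 Values give the log-two fold change in thermal stability against solvent controls, from duplicates. Crude K562 extract at 1 mg/mL protein, made by dounce homogenisation in PBS pH 7.4 with 1 mM MgCl2, was treated with 10 μM compound for 30 min. After 3 min heating across 48°C-58°C, aliquots were pooled, adjusted to 0.5% NP-40 at 4°C and centrifuged at 21,000xg for 90 min. The supernatant was measured by TMTpro 16plex LC-MS/MS with channel sums equalised.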

[2] = compound: CCCS(=O)(=O)Nc1ccc(F)c(C(=O)c2c[nH]c3ncc(Cl)cc23)c1F
Outline: as §1

[3] = compound: CCN(CCCOc1ccc2c(Nc3cc(CC(=O)Nc4cccc(F)c4)[nH]n3)ncnc2c1)CCOP(=O)(O)O [barasertib]
Outline: as §1

[4] = compound: CC[C@@H]1C(=O)N(C)c2cnc(Nc3ccc(C(=O)NC4CCN(C)CC4)cc3OC)nc2N1C1CCCC1
Outline: as §1

[5] = compound: CC[C@@H]1C(=O)N(C)c2cnc(Nc3ccc(C(=O)N[C@H]4CC[C@H](N5CCN(CC6CC6)CC5)CC4)cc3OC)nc2N1C(C)C [volasertib]
Outline: as §1

[6] = compound: CCn1c(C(=O)N(C2CC2)C2CC2)cc2c3c(ncn3C)c(Nc3cc(C)n(C)n3)nc21
Outline: as §1

[7] = compound: CCn1cc(-c2ccnc3[nH]c(-c4cccc(CN(C)C)c4)cc23)c(-c2ccc(NC(=O)N(C)C)cc2)n1
Outline: as §1

[8] = compound: CN1CCC(CNc2ccc3ncc(-c4cccc(OC(F)(F)F)c4)n3n2)CC1
Outline: as §1

[9] = compound: CN1CCN(CCOc2cc(OC3CCOCC3)c3c(Nc4c(Cl)ccc5c4OCO5)ncnc3c2)CC1 [saracatinib]
Outline: as §1

[10] = compound: CN1CCN(c2nc(C3=C(c4c[nH]c5ccccc45)C(=O)NC3=O)c3ccccc3n2)CC1 [sotrastaurin]
Outline: as §1

[11] = compound: CN1CC[C@H](c2c(O)cc(O)c3c(=O)cc(-c4ccccc4Cl)oc23)[C@H](O)C1 [alvocidib]
Outline: as §1

[12] = compound: CN1CCc2c(c3ccccc3n2Cc2ccc(C(=O)NO)cc2)C1 [Tubastatin A]
Outline: as §1

[13] = compound: CNC(=O)C1=CC=CC=C1NC2=NC(=NC=C2Cl)NC3=C(C=C(C=C3)N4CCOCC4)OC
Outline: as §1

[14] = compound: CNC(=O)c1ccc(Nc2ncc(C(F)(F)F)c(NCc3nccnc3N(C)S(C)(=O)=O)n2)cc1 [defactinib]
Outline: as §1

[15] = compound: CNc1nc(-c2ccc3c(N)n[nH]c3c2)cc(N2C[C@@H](C(=O)NC3CCCCC3)CC[C@H]2C)n1
Outline: as §1

[16] = compound: COC(=O)N[C@@H](C)CNc1nccc(-c2cn(C(C)C)nc2-c2cc(Cl)cc(NS(C)(=O)=O)c2F)n1 [encorafenib]
Outline: as §1

[17] = compound: COC(=O)[C@H](CCSC)NC(=O)C1=C(C=C(C=C1)NC[C@H](CS)N)C2=CC=CC=C2
Outline: as §1

[18] = compound: COc1cc(Nc2ncc3c(n2)-c2ccc(Cl)cc2C(c2c(F)cccc2OC)=NC3)ccc1C(=O)O [alisertib]
Outline: as §1

[19] = compound: COc1cc2nc(-c3cc(F)ccc3O)nc(N[C@@H]3CNC[C@H]3C(C)(C)O)c2cc1OC
Outline: as §1

[20] = compound: COc1cc2ncnc(Nc3ccc(F)c(Cl)c3)c2cc1OCCCN1CCOCC1 [gefitinib]
Outline: as §1

UniProt P35749, sequence (P35749 whole entry, looked up): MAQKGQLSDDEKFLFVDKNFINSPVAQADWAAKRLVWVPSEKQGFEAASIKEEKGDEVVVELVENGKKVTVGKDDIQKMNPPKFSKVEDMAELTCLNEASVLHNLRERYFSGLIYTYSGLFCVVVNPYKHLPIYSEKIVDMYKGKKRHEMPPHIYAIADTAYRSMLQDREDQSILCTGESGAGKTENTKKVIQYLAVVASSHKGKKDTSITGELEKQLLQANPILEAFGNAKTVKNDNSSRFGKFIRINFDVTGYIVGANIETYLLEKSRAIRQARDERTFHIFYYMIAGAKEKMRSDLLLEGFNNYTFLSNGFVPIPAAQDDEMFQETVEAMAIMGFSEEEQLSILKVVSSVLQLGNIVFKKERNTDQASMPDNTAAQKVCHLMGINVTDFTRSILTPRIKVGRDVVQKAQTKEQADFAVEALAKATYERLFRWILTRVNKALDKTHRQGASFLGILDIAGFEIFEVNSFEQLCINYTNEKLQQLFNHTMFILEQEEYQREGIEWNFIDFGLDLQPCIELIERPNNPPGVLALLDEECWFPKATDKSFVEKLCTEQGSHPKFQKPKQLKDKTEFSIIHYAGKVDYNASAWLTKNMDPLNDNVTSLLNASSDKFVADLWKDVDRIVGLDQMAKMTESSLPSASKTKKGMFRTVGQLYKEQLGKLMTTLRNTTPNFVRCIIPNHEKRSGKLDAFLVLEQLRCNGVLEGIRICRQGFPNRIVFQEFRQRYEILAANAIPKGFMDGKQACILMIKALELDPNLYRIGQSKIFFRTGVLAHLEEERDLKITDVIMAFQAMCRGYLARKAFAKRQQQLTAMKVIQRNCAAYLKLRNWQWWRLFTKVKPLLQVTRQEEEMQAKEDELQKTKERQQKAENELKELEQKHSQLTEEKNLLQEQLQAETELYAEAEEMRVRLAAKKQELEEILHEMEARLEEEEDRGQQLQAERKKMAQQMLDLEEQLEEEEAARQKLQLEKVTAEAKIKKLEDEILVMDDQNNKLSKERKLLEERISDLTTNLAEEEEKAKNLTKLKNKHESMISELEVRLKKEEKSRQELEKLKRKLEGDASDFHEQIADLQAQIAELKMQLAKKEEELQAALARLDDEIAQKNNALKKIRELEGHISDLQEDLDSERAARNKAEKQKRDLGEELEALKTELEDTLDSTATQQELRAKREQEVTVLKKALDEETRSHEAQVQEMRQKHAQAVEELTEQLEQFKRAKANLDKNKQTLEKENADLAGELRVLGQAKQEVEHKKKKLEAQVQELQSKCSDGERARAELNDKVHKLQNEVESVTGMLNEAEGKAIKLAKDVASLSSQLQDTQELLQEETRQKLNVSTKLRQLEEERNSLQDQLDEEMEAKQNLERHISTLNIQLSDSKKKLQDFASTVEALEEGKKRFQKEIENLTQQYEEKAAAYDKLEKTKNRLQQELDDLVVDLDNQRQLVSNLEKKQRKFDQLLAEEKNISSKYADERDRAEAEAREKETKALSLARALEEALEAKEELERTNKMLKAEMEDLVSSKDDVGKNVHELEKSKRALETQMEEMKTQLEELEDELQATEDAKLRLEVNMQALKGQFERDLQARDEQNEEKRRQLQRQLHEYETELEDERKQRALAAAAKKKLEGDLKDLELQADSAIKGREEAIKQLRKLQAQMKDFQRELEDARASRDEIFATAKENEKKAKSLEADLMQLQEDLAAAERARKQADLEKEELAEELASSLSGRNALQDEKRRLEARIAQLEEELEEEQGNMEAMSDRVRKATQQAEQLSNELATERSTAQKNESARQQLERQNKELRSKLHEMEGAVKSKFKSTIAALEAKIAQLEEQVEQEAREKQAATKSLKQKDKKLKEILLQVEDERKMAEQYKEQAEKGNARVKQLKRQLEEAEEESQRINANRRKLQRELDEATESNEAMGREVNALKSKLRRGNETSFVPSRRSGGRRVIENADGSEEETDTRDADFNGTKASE
UniProt Q9BTC8, sequence (Q9BTC8 whole entry, looked up): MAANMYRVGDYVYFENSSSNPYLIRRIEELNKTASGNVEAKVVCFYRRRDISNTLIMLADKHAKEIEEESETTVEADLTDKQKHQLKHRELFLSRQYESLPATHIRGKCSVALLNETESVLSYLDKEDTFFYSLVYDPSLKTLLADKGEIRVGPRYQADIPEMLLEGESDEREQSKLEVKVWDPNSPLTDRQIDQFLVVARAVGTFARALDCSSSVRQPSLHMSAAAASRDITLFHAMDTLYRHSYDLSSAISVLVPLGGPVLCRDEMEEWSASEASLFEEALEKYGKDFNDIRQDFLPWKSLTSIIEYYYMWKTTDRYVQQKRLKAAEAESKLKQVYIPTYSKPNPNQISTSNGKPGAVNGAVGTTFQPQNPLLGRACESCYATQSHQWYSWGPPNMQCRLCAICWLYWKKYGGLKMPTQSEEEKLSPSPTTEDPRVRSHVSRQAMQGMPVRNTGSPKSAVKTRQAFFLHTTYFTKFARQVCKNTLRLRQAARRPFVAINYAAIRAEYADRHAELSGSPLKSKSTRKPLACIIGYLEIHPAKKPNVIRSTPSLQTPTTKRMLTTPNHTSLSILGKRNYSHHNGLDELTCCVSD
UniProt O76041, sequence (O76041 whole entry, looked up): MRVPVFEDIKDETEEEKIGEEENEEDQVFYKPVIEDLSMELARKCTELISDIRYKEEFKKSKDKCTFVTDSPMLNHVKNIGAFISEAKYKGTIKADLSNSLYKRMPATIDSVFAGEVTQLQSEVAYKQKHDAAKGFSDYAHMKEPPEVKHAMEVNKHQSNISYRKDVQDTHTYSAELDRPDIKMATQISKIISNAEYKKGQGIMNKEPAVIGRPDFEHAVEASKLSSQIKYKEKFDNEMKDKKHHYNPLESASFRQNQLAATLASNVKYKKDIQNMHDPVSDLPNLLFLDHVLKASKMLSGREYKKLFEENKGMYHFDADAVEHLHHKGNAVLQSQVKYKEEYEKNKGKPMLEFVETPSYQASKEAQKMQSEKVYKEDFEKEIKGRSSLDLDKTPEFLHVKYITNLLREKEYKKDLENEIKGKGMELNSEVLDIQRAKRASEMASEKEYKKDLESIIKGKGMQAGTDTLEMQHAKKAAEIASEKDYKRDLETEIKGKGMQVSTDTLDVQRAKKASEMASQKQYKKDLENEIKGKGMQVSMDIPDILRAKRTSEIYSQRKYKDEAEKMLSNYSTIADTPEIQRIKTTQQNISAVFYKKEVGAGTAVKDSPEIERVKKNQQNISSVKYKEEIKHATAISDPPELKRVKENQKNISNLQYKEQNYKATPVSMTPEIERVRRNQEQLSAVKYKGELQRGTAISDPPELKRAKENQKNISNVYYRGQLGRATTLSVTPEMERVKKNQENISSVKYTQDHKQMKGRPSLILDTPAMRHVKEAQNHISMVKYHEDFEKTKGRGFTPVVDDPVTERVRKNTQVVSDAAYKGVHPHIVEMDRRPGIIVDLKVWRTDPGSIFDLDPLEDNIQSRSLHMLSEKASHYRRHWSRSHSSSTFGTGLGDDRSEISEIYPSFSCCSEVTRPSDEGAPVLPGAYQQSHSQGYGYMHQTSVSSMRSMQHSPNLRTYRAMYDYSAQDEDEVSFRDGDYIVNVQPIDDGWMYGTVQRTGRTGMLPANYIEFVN
UniProt P20585, sequence (P20585 whole entry, looked up): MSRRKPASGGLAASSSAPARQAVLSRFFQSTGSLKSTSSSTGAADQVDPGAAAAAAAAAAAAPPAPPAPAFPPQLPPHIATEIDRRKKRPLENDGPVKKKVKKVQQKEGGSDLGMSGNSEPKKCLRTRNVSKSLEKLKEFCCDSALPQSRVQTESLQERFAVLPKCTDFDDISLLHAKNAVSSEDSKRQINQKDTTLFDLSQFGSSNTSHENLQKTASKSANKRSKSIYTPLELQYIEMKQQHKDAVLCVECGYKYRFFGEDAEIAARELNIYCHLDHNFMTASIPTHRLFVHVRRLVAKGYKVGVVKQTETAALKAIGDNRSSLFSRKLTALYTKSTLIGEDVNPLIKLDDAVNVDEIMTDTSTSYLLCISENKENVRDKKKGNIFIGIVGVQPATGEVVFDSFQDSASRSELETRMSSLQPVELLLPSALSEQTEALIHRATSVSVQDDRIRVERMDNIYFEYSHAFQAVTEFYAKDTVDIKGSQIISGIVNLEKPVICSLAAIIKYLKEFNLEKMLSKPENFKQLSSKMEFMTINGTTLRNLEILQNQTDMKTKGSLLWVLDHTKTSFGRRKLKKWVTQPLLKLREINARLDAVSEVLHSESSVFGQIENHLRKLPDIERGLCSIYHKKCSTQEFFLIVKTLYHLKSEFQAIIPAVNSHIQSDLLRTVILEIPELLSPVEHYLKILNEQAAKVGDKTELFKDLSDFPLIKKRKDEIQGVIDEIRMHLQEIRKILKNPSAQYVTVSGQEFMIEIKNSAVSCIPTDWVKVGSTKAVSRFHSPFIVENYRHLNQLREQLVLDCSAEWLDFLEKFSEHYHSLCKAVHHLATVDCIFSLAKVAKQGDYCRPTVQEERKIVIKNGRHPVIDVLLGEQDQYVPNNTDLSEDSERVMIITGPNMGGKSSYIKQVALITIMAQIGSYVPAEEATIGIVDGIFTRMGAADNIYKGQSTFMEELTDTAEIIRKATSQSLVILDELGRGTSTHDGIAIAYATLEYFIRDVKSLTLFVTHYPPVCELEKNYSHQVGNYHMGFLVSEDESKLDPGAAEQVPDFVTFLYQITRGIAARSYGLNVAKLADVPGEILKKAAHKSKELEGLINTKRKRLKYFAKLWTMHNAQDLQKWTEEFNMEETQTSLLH

Target	log2 fold change [1]	log2 fold change [2]	log2 fold change [3]	log2 fold change [4]	log2 fold change [5]	log2 fold change [6]	log2 fold change [7]	log2 fold change [8]	log2 fold change [9]	log2 fold change [10]	log2 fold change [11]	log2 fold change [12]	log2 fold change [13]	log2 fold change [14]	log2 fold change [15]	log2 fold change [16]	log2 fold change [17]	log2 fold change [18]	log2 fold change [19]	log2 fold change [20]
MRPS18A isoform 2 (UniProt Q9NVS2)	0.073	0.03	0.037	0.073	-0.019	-0.04	0.306 (active)	-0.121	-0.042	0.036	0.18	-0.047	-0.156	-0.024	0.106	0.029	-0.037	0.041	-0.017	0.008
NCOR2 (UniProt C9J0Q5)	0.006	0.021	0.024	0.009	0.009	0.056	0.019	0.036	-0.026	0.032	0.024	-0.035	-0.013	0.045	-0.001	-0.002	0.006	0.036	0.017	0.049
NCAPD2 (UniProt Q15021)	0.025	0.014	0.016	-0.027	-0.057	0.022	-0.037	-0.055	0.006	0.021	0.007	-0.119	0.013	0.002	-0.018	0.013	0.076	0.004	-0.005	-0.016
NLRP2 (UniProt Q9NX02)	-0.011	-0.003	-0.04	-0.048	-0.067	0.041	0.031	-0.05	-0.012	-0.017	0.034	-0.227	0	0.024	-0.044	0.034	-0.239 (active)	-0.025	0	-0.012
MYH11 isoform 2 (UniProt P35749)	0.027	0.016	0.016	-0.011	-0.025	0.091	0.25 (active)	-0.033	0.029	0.002	-0.042	-0.069	-0.028	-0.083	0.031	-0.002	0.07	0.002	-0.005	0.031
NONO (UniProt Q15233)	-0.005	0.018	-0.006	-0.032	-0.049	0	0.076	-0.043	0.004	-0.015	0.049	-0.126	0.04	-0.01	0.014	0.011	0.102	0.026	-0.004	0.007
NFAT5 isoform 5 (UniProt O94916)	0.019	-0.007	-0.041	0.043	-0.016	0.042	-0.003	0.044	0.038	0.044	-0.026	0.003	-0.027	0.007	0.077	0.043	-0.041	-0.072	-0.01	0.454 (active)
MVB12A (UniProt Q96EY5)	-0.017	0.005	-0.04	0.094	-0.001	0.03	0.009	-0.001	0.015	0.01	-0.019	-0.221	-0.009	0.056	0.037	-0.015	-0.012	-0.011	-0.035	-0.055
NEBL (UniProt O76041)	0.034	-0.027	0.066	0.039	0.014	-0.014	0.29 (active)	-0.002	-0.035	0.085	0.149	0.022	-0.048	0.024	0.043	-0.083	0.015	-0.134	-0.005	0
MSH3 (UniProt P20585)	-0.004	0.048	-0.001	0.036	-0.031	-0.034	-0.025	0.031	0.038	0.039	0.021	-0.004	0.008	0.023	0.057	0.02	-0.013	-0.027	0.006	-0.012
MTA3 (UniProt Q9BTC8)	0.019	0.002	0.017	0.023	-0.022	-0.055	-0.017	-0.097	0.036	-0.006	-0.016	-0.013	0.019	0.044	-0.043	0.041	0.091	0.077	0.025	-0.059
MYCBP2 (UniProt O75592)	-0.026	0.036	0.037	0.017	-0.019	-0.01	-0.117	0.083	0.033	-0.029	-0.046	-0.098	0.024	0.019	0.003	0.055	-0.015	0.007	0.032	-0.004

Source: the supplement of paper PMC10849652
